NS1 function inh: influenza NS1 inhibition | Potency, µM (top dose mostly 46.1 µM), without a hit: at the top dose activity, positive = more growth | 0.4% of 270,000 active; calls by dose curve; further: potency means the concentration at half of the fitted maximal effect; actives are rising curves; nearly all actives have a fitted effect of over 50% in size
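S. cerevisiae expressing influenza A NS1, grown in glucose, washed, then diluted 1:100 into pH 6.0 -URA galactose medium with 23 nl compound. Growth recovery read as OD600; NS1-free strain serves as control.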
Pf growth 96h: P. falciparum growth inhibition at 96 hour, primary screen for plastid delayed-death inhibitors; 6.9% of 320,000 active; Potency, µM (highest dose often 28.7 µM), for the others: top-dose activity change, negative = inhibition, most hits filed as inhibitors; AID 504834; P. falciparum luciferase reporter growth, 96 h; further: potency means the concentration at half of the fitted maximal effect; on the % scale 0 is the no-effect control and ±100 the full control effect
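Compounds incubated with erythrocytes infected by luciferase-expressing P. falciparum (2% hematocrit, 0.05% parasitemia final) for 96 hours, 37 C in 5% CO2. Growth inhibition scored as decreased luciferase luminescence.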
Shiga toxin inh: blocks Shiga toxin action in Vero cells; inhibition, % at 38.7 µM; 9.2% of 290,000 active; Vero cells, Shiga toxin protein synthesis inhibition reporter; AID 2315; in the data active means inhibition mostly above about 28%, no sharp cut-off; inactive means mostly below about 43%; further: 0% is about no effect
CHX counter: affects cycloheximide protein synthesis inhibition readout, counter-screen; AID 2314; cell reporter, cycloheximide protein synthesis inhibition counterscreen; 12% of 300,000 active; max response, %; in the data active means max response mostly above about 13%, no sharp cut-off; inactive means mostly below about 14%; further: read at 38.3 µM for the half of the compounds with a filed dose; 0% is about no effect
Pf growth 48h: P. falciparum growth inhibition at 48 hours (one generation). P. falciparum luciferase growth in erythrocytes, 48 h. Potency, µM (series often up to 28.7 µM), for inactives: top-dose activity change, negative = inhibition, usual class: inhibitors. 5.9% of 310,000 active. AID 504832; further: potency means the concentration at half of the fitted maximal effect; on the % scale 0 is the no-effect control and ±100 the full control effect
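Parasite viability was followed by luminescence of a genomically integrated firefly luciferase. Cultures held 0.1% parasitemia at 2% hematocrit (final), incubated under 5% CO2 at 37 C.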
Giardia FBPA inh-1: Giardia lamblia aldolase inhibition; purified Giardia FBPA; A8B2U2; 0.71% of 290,000 active; AID 2451; Potency, µM (doses to about 59.6 µM), for the others: at the highest dose activity, negative = inhibition, hits mostly inhibitors; further: potency means the concentration at half of the fitted maximal effect; on the % scale 0 is the no-effect control and ±100 the full control effect; nearly all actives have a fitted effect of over 55% in size
Target sequence (A8B2U2 whole entry, looked up): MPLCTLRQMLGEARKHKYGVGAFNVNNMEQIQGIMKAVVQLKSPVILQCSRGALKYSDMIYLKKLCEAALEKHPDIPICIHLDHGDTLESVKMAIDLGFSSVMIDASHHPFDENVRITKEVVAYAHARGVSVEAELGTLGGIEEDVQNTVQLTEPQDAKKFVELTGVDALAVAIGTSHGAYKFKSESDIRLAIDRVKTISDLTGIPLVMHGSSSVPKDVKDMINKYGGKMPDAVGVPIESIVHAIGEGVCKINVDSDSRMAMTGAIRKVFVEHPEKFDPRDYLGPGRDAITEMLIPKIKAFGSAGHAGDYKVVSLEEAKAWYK
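40 nM FBPA preincubated 10 min at RT with compound (up to 57.5 uM final), then substrate plus GAPDH/TPI/NAD/arsenate coupling and diaphorase/resazurin added. Fluorescence read after 20 min at RT, 525/598 nm.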
Giardia growth: inhibitors of Giardia lamblia growth; shares compounds with Giardia FBPA inh-1; Giardia lamblia trophozoite growth inhibition; Potency, µM (titrated, usually from 57.5 µM), without a hit: at the top dose activity change, negative = inhibition, usual class: inhibitors; 5% of 1,500 active; AID 2785;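 further: potency means the concentration at half of the fitted maximal effect; trophozoites exposed to compound for 48 h at 37 °C; on the % scale 0 is the no-effect control and ±100 the full control effect; nearly all actives have a fitted effect of over 70% in size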
Mammal cell tox: counter-screen for Giardia aldolase inhibitors: mammalian cell toxicity. shares compounds with Giardia FBPA inh-1. mammalian cell viability counter-screen, qHTS. Potency, µM (titrated, usually from 57.5 µM), without a hit: at the highest dose viability change, negative = toxicity, hits mostly inhibitors. 4% of 1,500 active. AID 2786;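 further: Chinese hamster ovary cells used as mammalian cytotoxicity surrogate; viability measured as cellular ATP by luminescence; potency means the concentration at half of the fitted maximal effect; compound exposure lasted 48 h before reading; on the % scale 0 is the no-effect control and ±100 the full control effect; nearly all actives have a fitted effect of over 60% in size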
Giardia FBPA inh-2: confirmation of Giardia fructose-bisphosphate aldolase inhibitors; shares compounds with Giardia FBPA inh-1; purified Giardia aldolase enzyme activity, qHTS; Potency, µM (series often up to 57.5 µM), for the others: top-dose activity change, negative = inhibition, hits mostly inhibitors; 5% of 1,500 active; further: potency means the concentration at half of the fitted maximal effect; on the % scale 0 is the no-effect control and ±100 the full control effect; nearly all actives have a fitted effect of over 45% in size
Rabbit FBPA inh: blocks rabbit muscle aldolase in Giardia aldolase selectivity test | shares compounds with Giardia FBPA inh-1 | Rabbit muscle FBPA enzyme inhibition, selectivity counter-screen | Potency, µM (doses to about 57.5 µM), for inactives: at the highest dose activity, negative = inhibition, most hits filed as inhibitors | 4% of 1,500 active; further: potency means the concentration at half of the fitted maximal effect; on the % scale 0 is the no-effect control and ±100 the full control effect; nearly all actives have a fitted effect of over 60% in size
Target sequence (P00883 whole entry, looked up): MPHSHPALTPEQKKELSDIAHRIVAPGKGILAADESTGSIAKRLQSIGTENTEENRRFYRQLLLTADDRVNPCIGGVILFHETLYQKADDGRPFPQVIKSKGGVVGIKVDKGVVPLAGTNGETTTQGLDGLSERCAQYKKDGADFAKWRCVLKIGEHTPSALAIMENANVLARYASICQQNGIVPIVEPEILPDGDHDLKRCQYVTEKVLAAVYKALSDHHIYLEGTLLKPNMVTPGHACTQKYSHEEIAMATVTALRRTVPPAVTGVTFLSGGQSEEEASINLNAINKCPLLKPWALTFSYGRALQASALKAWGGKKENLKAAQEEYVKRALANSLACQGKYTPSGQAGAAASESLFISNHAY
GAPDH coupling: GAPDH inhibition flagged for Giardia aldolase hits; shares compounds with Giardia FBPA inh-1; Potency, µM (series often up to 57.5 µM), for inactives: top-dose activity change, negative = inhibition, actives largely listed as inhibitors; AID 2795; 6% of 1,500 active; GAPDH coupling enzyme counterscreen, biochemical, qHTS; further: potency means the concentration at half of the fitted maximal effect; on the % scale 0 is the no-effect control and ±100 the full control effect; nearly all actives have a fitted effect of over 55% in size
An asterisk follows results filed as active; ? = inconclusive; . = no result shown; [ ] = remark or other dose. Only some compounds are listed: those with a hit (about 21% of all), similar ones and a draw of the others. Unless noted, the call rests on the fitted dose curve; in most records, active means well fitted curve in the direction sought with a large enough effect; inconclusive means small, poorly fitted or top-dose-only effect, or another doubt; inactive means no such curve, though single readings can be large; an effect the other way counts as inactive or inconclusive.

SMILES	NS1 function inh	Pf growth 96h	Shiga toxin inh	CHX counter	Pf growth 48h	Giardia FBPA inh-1	Giardia growth	Mammal cell tox	Giardia FBPA inh-2	Rabbit FBPA inh	GAPDH coupling
C[C@H](NC(=O)[C@H]1N2C(=O)c3ccccc3C2SC1(C)C)C(=O)N1CCCCC1 (stereo partly specified)	17%	10%	12	-2	6%	20µM*	16%	6%	-14%	-11%	?
CSc1ccc(-c2sc(Nc3cccc4ccccc34)n[n+]2-c2ccccc2)cc1	5%	?	17*	22*	?	25µM*	14%	-21%	-20%	-20%	-24%
O=c1c(CO)cc(CO)cc(CO)c1O	-1%	12%	-19	2	?	?	-4%[38.3 µM]	-10%	-23%	-10%	-16%
CO[C@H]1COC(=O)C/C=C\[C@H](C)[C@H](OC)COC(=O)[C@@H](C)NC(=O)C/C=C\[C@@H]1C	.	.	.	.	.	1%[12.9 µM]	.	.	.	.	.
Cc1ccc(NC(=S)c2ccncc2)cc1	-9%	52%	5	18	22%	28µM*	23%	1%	6%	-2%	8%
CCOC(=O)Nc1ccc2c(CNC(C)c3ccccc3OC)cc(=O)oc2c1 (stereo unspecified)	21%	-52%	-5	2	?	-12%	.	.	.	.	.
CC1=C(C#N)C(=O)N(C2CCS(=O)(=O)C2)C(=O)/C1=C\c1ccc(C)o1 (stereo unspecified)	7%	46%	-14	-1	59%	13µM*	47%	5%	?	?	?
COc1cc(Br)c(CN2CCCN(C)CC2)cc1OC	0%	68%	-8	-2	4%	13µM*	15%	10%	0%	7%	11%
Cc1nnc(NC(=O)c2cc(S(=O)(=O)N3CCCCC3)ccc2Cl)s1	-1%	?	-27	-2	-17%	.	.	.	.	.	.
Cc1ccc(-n2nc3c(=S)[nH]nc(C)c3c2C)cc1	1%	14%	-3	9	5%	25µM*	-5%	-4%	5%	9%	16%
COc1ccc(-c2nc(SCC(=O)Nc3cc(C)on3)n[nH]2)cc1	0%	.	29	3	29%	-1%	.	.	.	.	.
Cc1[nH]c2ccccc2c1/C=N/Nc1nncn1N	1%	?	112*	55*	60%	13µM*	-12%	-19%	?	?	-27%
CC1=C/C(=N\NC(=O)c2cccs2)CC(C)(C)C1	.	?	18	4	-12%	-28%	.	.	.	.	.
O=C(Nc1ccc2c(c1)OCCO2)C1CCN(S(=O)(=O)c2ccc3c(c2)OCCO3)CC1	-63%	.	10	15	-28%	-6%	.	.	.	.	.
O=C(NC1CCCCC1)c1ccc(S(=O)(=O)NCc2ccco2)cc1	-2%	-12%	31	-2	-21%	1%	.	.	.	.	.
CCC(=O)CCCCC[C@@H]1NC(=O)[C@H]2CCCCN2C(=O)[C@H]([C@@H](C)CC)NC(=O)[C@H](Cc2cn(OC)c3ccccc23)NC1=O	.	.	22	-2	.	-10%	.	.	.	.	.
O=C(N/N=C/c1ccccn1)c1cc(-c2ccccc2Cl)n[nH]1	.	?	95*	35*	?	16µM*	-19%	-8%	-8%	-14%	-18%
CCOC(=O)C1=NN(c2ccccc2)C(=O)/C1=C\c1ccc(N(C)C)cc1	-18%	7%	10	-2	8%	8%	.	.	.	.	.
Fc1ccccc1CN1CCN(c2ncccn2)CC1	-3%	-3%	-4	-1	194%	25µM*	25%	13%	5%	0%	-18%
Cc1cc(C)cc(N(C(=O)c2csnn2)C(C(=O)NC2CCCC2)c2ccccn2)c1 (stereo unspecified)	8%	-1%	-16	1	4%	1%	.	.	.	.	.
CCC(=O)Oc1c(C(=O)CC)cc2c(C)cc(=O)oc2c1C	-11%	45%	19	-3	25%	8%	.	.	.	.	.
CC(C(=O)Nc1ccccc1F)N1CCN(C)CC1 (stereo unspecified)	4%	33%	7	-5	20%	16µM*	9%	9%	4%	4%	13%
Cc1nnc(SCC2=C(C(=O)O)N3C(=O)C(NC(=O)Cn4ncc(Cl)c4C)C3SC2)s1 (stereo unspecified)	.	?	-10	-3	?	20µM*	-21%	-4%	-8%	-5%	0%
COc1ccc(CN2CCN(Cc3ccco3)CC2)c(OC)c1	?	0%	27	-2	.	13µM*	?	-2%	-1%	4%	5%
CCN(CC)S(=O)(=O)c1ccc(N2CCOCC2)c(NS(=O)(=O)c2cccs2)c1	.	20%	.	.	1%	.	.	.	.	.	.
SMILES	NS1 function inh	Pf growth 96h	Shiga toxin inh	CHX counter	Pf growth 48h	Giardia FBPA inh-1	Giardia growth	Mammal cell tox	Giardia FBPA inh-2	Rabbit FBPA inh	GAPDH coupling
Cc1cccnc1NC(=O)c1ccc(Cl)c(S(=O)(=O)N2CCCC2)c1	-2%	-18%	-10	3	-1%	.	.	.	.	.	.
NS(=O)(=O)c1ccc(NC(=S)NCc2ccc(Cl)cc2)cc1	5%	-3%	-24	-1	-4%	16µM*	-8%[10.4 µM]	-9%	-6%	2%	9%
NC(=S)N/N=C1\c2ccccc2-c2c(C(=O)O)cccc21	10%	?	5	1	36%	4µM*	4%[10.4 µM]	2%	6%	3%	11%
Nc1c2c(nc3ccc(Br)cc13)N(C1CCCCC1)CC2	.	10µM*	-4	6	?	18µM*	5µM*	-28%	-4%	-4%	-10%
CN(C1=C(NC(=O)c2ccccc2)C(=O)c2ccccc2C1=O)C1CCS(=O)(=O)C1 (stereo unspecified)	8%	5.2µM*	75*	39*	4.7µM*	0.63µM*	25µM*	40µM*	?	?	6.3µM*
Cc1onc(-c2ccccc2Cl)c1C(=O)Nc1cccnc1	-1%	.	23	3	?	-18%	.	.	.	.	.
O=C(N/N=C/c1ccccn1)c1cc(-c2ccccc2)nc2ccccc12	?	13µM*	26	7	?	14µM*	24%	?	10%	7%	-2%
COc1cc(CN2CCN(Cc3ccco3)CC2)cc(OC)c1	-1%	2.1µM*	-4	1	25%	14µM*	?	-8%	4%	8%	0%
CC(C(=O)c1ccccc1)[n+]1cccc(Br)c1 (stereo unspecified)	2%	79%	-2	-1	-3%	0%	.	.	.	.	.
O=[N+]([O-])c1ccc(Sc2cccc[n+]2[O-])c2nonc12	-66%	0.83µM*	-2	3	2.9µM*	0.35µM*	2µM*	2.2µM*	6.3µM*	16µM*	6.3µM*

Assay outcomes (PubChem BioAssay)
